PubChem BioAssay AID1159580 (chemical genetic matrix, 2015)
“And” between values parts separate entries of the source, which are not always exact repeats. Equal entries are not always repeated. About 2,000 (36%) of roughly 5,500 compounds were called active. Roughly 18% stayed inconclusive and do not appear here. Cut-off read from the data, not from the text of the source: active = normalized growth mostly below about 0.91 (no sharp cut-off); inconclusive = no clear call, values can overlap the other calls; inactive = mostly above about 0.92. Some of the results follow.

Assay: chemical genetic growth profiling, strain panel (AID 1159580);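 note: tested at 20 µM; growth read once vehicle control cultures reached saturation at 30 °C; 1 = growth at the plate median or of vehicle wells; lower values mean less growth of the strain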
Details: S. cerevisiae deletion strains, growth OD

Measured: normalized growth

OC(CCN1CCCC1)(c1ccccc1)C1CCCCC1 (centres undefined)
inactive: locus YAL021C, strain ccr4, stronger effect = lower value 0.994 | locus YAL026C, strain drs2, stronger effect = lower value 1 | locus YAL030W, strain snc1, stronger effect = lower value 0.986 | locus YBL061C, strain skt5, stronger effect = lower value 0.989 | locus YBR009C, strain hhf1, stronger effect = lower value 1 | locus YBR021W, strain FUR4, stronger effect = lower value 0.947 | locus YBR023C, strain chs3, stronger effect = lower value 0.987 | locus YBR171W, strain sec66, stronger effect = lower value 0.965 | locus YBR229C, strain ROT2, stronger effect = lower value 0.988 | locus YBR231C, strain swc5, stronger effect = lower value 0.977 | locus YBR279W, strain paf1, stronger effect = lower value 1 | locus YCL011C, strain gbp2, stronger effect = lower value 0.998 | locus YCL016C, strain dcc1, stronger effect = lower value 1.01 | locus YCL029C, strain bik1, stronger effect = lower value 0.985 | locus YCL061C, strain MRC1, stronger effect = lower value 0.976 | locus YCL069W, strain vba3, stronger effect = lower value 0.98 | locus YCR088W, strain abp1, stronger effect = lower value 0.976 | locus YDL005C, strain med2, stronger effect = lower value 0.984 | locus YDL035C, strain GPR1, stronger effect = lower value 0.994 | locus YDL040C, strain nat1, stronger effect = lower value 0.989 | locus YDL074C, strain BRE1, stronger effect = lower value 1.01 | locus YDL101C, strain DUN1, stronger effect = lower value 0.995 | locus YDL134C, strain PPH21, stronger effect = lower value 0.99 | locus YDL185W, strain tfp1, stronger effect = lower value 0.979 | locus YDL192W, strain arf1, stronger effect = lower value 0.986 | locus YDR001C, strain nth1, stronger effect = lower value 0.991 | locus YDR069C, strain doa4, stronger effect = lower value 0.986 | locus YDR101C, strain arx1, stronger effect = lower value 0.982 | locus YDR137W, strain rgp1, stronger effect = lower value 1.05 | locus YDR150W, strain NUM1, stronger effect = lower value 1 | locus YDR159W, strain sac3, stronger effect = lower value 0.991 | locus YDR162C, strain NBP2, stronger effect = lower value 0.995 | locus YDR195W, strain ref2 0.942 | locus YDR297W, strain sur2, stronger effect = lower value 0.978 | locus YDR318W, strain mcm21, stronger effect = lower value 0.973 | locus YDR334W, strain swr1, stronger effect = lower value 0.983 | locus YDR335W, strain msn5, stronger effect = lower value 0.981 | locus YDR388W, stronger effect = lower value 0.976 | locus YDR392W, strain spt3, stronger effect = lower value 1 | locus YDR502C, strain sam2, stronger effect = lower value 1 | locus YEL003W, strain gim4, stronger effect = lower value 0.975 | locus YEL037C, strain rad23, stronger effect = lower value 0.982 | locus YEL061C, strain CIN8 (second series), stronger effect = lower value 0.986 | locus YEL061C, strain CIN8, stronger effect = lower value 0.998 | locus YER015W, strain faa2, stronger effect = lower value 0.989 | locus YER016W, strain bim1, stronger effect = lower value 0.998 | locus YER110C, stronger effect = lower value 0.975 | locus YER111C, strain swi4, stronger effect = lower value 1 | locus YER155C, strain BEM2 (second series), stronger effect = lower value 0.946 | locus YER155C, strain BEM2, stronger effect = lower value 0.99 | locus YER167W, strain BCK2, stronger effect = lower value 0.992 | locus YFR010W, strain ubp6, stronger effect = lower value 0.976 | locus YGL078C, strain dbp3, stronger effect = lower value 0.985 | locus YGL086W, strain mad1, stronger effect = lower value 0.994 | locus YGL167C, strain pmr1, stronger effect = lower value 0.985 | locus YGL173C, strain kem1, stronger effect = lower value 0.972 | locus YGL227W, strain vid30, stronger effect = lower value 0.99 | locus YGL240W, strain doc1, stronger effect = lower value 0.963 | locus YGL248W, strain PDE1, stronger effect = lower value 0.996 | locus YGL253W, strain hxk2, stronger effect = lower value 1.01 | locus YGR078C, strain PAC10, stronger effect = lower value 0.998 | locus YGR135W, strain pre9, stronger effect = lower value 0.983 | locus YGR229C, strain SMI1, stronger effect = lower value 0.993 | locus YGR252W, strain gcn5, stronger effect = lower value 1.01 | locus YHR013C, strain ard1, stronger effect = lower value 1 | locus YHR027C, strain rpn1, stronger effect = lower value 0.991 | locus YHR030C, strain SLT2, stronger effect = lower value 0.987 and 1.02 | locus YHR079C, strain IRE1 (second series), stronger effect = lower value 0.977 | locus YHR079C, strain IRE1, stronger effect = lower value 1.02 | locus YHR094C, strain hxt1, stronger effect = lower value 0.975 | locus YHR129C, strain ARP1, stronger effect = lower value 1 | locus YHR142W, strain chs7, stronger effect = lower value 0.999 | locus YHR200W, strain rpn10, stronger effect = lower value 0.974 | locus YIL066C, strain RNR3, stronger effect = lower value 0.989 | locus YIL073C, strain SPO22, stronger effect = lower value 0.957 | locus YIL125W, strain kgd1, stronger effect = lower value 0.967 | locus YIR030C, strain dcg1, stronger effect = lower value 0.985 | locus YJL092W, strain hpr5, stronger effect = lower value 0.969 | locus YJL095W, strain BCK1 (second series), stronger effect = lower value 0.986 | locus YJL095W, strain BCK1, stronger effect = lower value 1 and 1.03 | locus YJL115W, strain asf1, stronger effect = lower value 0.987 | locus YJL129C, strain trk1, stronger effect = lower value 0.973 | locus YJL134W, strain LCB3, stronger effect = lower value 0.994 | locus YJL154C, strain vps35, stronger effect = lower value 0.991 | locus YJL164C, strain tpk1, stronger effect = lower value 1.01 | locus YJL166W, strain qcr8, stronger effect = lower value 0.952 | locus YJL168C, strain set2, stronger effect = lower value 0.974 | locus YJL187C, strain SWE1 (second series), stronger effect = lower value 0.989 | locus YJL187C, strain SWE1, stronger effect = lower value 0.996
